{
  "source": "the supplement of paper PMC3342239",
  "note": "Structures can show the parent of a compound that is named as a salt.",
  "data": [
    {"test_system": "Saccharomyces cerevisiae", "test": "fraction of cells in G1 phase (DNA content, flow cytometry); higher = more cells with unreplicated DNA (G1 delay)", "settings": "temperature: 30 C; YPD; BY4741 PDR5+ SNQ2+; drug added to: actively dividing cells; 4.33 h", "experimental": "(§1)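 S. cerevisiae cultures in YPD at 30°C were treated with each drug of the Enzo FDA-approved library at 20 µg/ml (final µM given per drug). Cells were fixed after 6–7 h (S1) or 6 h (S2), or after 4.33 h for BY4741 (S3), then stained with SYTOX Green. %G1 is the Dean-Jett-Fox G1 peak area divided by the G1+G2/M peak areas, written as a fraction and averaged over at least two independent experiments. DMSO reference: mean ~0.49; >0.60 is called High G1 and <0.3876 Low G1. Scale: lower means mitotic delay.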", "values": [
      {"smiles": "CN(C)CCCN1c2ccccc2Sc2ccc(Cl)cc21", "note": "[Chlorpromazine HCl] (62.7212 µM)", "fraction of cells in G1 phase": 0.373},
      {"smiles": "CC(C)C(=O)c1c(C(C)C)nn2ccccc12", "note": "[Ibudilast] (86.8386 µM)", "fraction of cells in G1 phase": 0.462},
      {"smiles": "CO[C@H]1C[C@@H]2CC[C@@H](C)[C@@](O)(O2)C(=O)C(=O)N2CCCC[C@H]2C(=O)O[C@H]([C@H](C)C[C@@H]2CC[C@@H](O)[C@H](OC)C2)CC(=O)[C@H](C)/C=C(\\C)[C@@H](O)[C@@H](OC)C(=O)[C@H](C)C[C@H](C)/C=C/C=C/C=C/1C", "note": "[Rapamycin] (21.8771 µM)", "fraction of cells in G1 phase": 0.625},
      {"smiles": "CC1CCc2c(N3CCC(O)CC3)c(F)cc3c(=O)c(C(=O)O)cn1c23", "note": "(stereo not given) [Nadifloxacin] (55.4956 µM)", "fraction of cells in G1 phase": 0.43}
    ]},
    {"test_system": "Saccharomyces cerevisiae", "test": "fraction of cells in G1 phase (DNA content, flow cytometry); higher = more cells with unreplicated DNA (G1 delay)", "settings": "temperature: 30 C; YPD; JTY2953 pdr5 snq2 (sensitized); drug added to: actively dividing cells; 6 h", "experimental": "as §1", "values": [
      {"smiles": "CC(C)C(=O)c1c(C(C)C)nn2ccccc12", "note": "[Ibudilast] (86.8386 µM)", "fraction of cells in G1 phase": 0.698},
      {"smiles": "CO[C@H]1C[C@@H]2CC[C@@H](C)[C@@](O)(O2)C(=O)C(=O)N2CCCC[C@H]2C(=O)O[C@H]([C@H](C)C[C@@H]2CC[C@@H](O)[C@H](OC)C2)CC(=O)[C@H](C)/C=C(\\C)[C@@H](O)[C@@H](OC)C(=O)[C@H](C)C[C@H](C)/C=C/C=C/C=C/1C", "note": "[Rapamycin] (21.8771 µM)", "fraction of cells in G1 phase": 0.788},
      {"smiles": "CC/C(=C(/CC)c1ccc(O)cc1)c1ccc(O)cc1", "note": "[Diethylstilbestrol] (74.5271 µM)", "fraction of cells in G1 phase": 0.42},
      {"smiles": "CC(C)(C)c1ccc(C(O)CCCN2CCC(C(O)(c3ccccc3)c3ccccc3)CC2)cc1", "note": "(stereo not given) [Terfenadine] (42.4008 µM)", "fraction of cells in G1 phase": 0.324},
      {"smiles": "Cc1ccc(-c2cc(C(F)(F)F)nn2-c2ccc(S(N)(=O)=O)cc2)cc1", "note": "[Celecoxib] (52.4412 µM)", "fraction of cells in G1 phase": 0.299}
    ]},
    {"test_system": "Saccharomyces cerevisiae", "test": "fraction of cells in G1 phase (DNA content, flow cytometry); higher = more cells with unreplicated DNA (G1 delay)", "settings": "temperature: 30 C; YPD; JTY2953 pdr5 snq2 (sensitized); drug added to: cultures diluted from stationary phase; 6-7 h", "experimental": "as §1", "values": [
      {"smiles": "CN(C)CCCN1c2ccccc2Sc2ccc(Cl)cc21", "note": "[Chlorpromazine HCl] (62.7212 µM)", "fraction of cells in G1 phase": 0.278},
      {"smiles": "C[C@@H]1C[C@H]2[C@@H]3CCC4=CC(=O)C=C[C@]4(C)[C@@]3(F)[C@@H](O)C[C@]2(C)[C@@]1(O)C(=O)CO", "note": "[Dexamethasone] (50.9591 µM)", "fraction of cells in G1 phase": 0.504},
      {"smiles": "CCCNCC(O)COc1ccccc1C(=O)CCc1ccccc1", "note": "(stereo not given) [Propafenone] (58.5652 µM)", "fraction of cells in G1 phase": 0.489},
      {"smiles": "CC(C)C(=O)c1c(C(C)C)nn2ccccc12", "note": "[Ibudilast] (86.8386 µM)", "fraction of cells in G1 phase": 0.604},
      {"smiles": "Clc1cccc(Cl)c1NC1=NCCN1", "note": "[Clonidine HCl] (75.0469 µM)", "fraction of cells in G1 phase": 0.504},
      {"smiles": "CO[C@H]1C[C@@H]2CC[C@@H](C)[C@@](O)(O2)C(=O)C(=O)N2CCCC[C@H]2C(=O)O[C@H]([C@H](C)C[C@@H]2CC[C@@H](O)[C@H](OC)C2)CC(=O)[C@H](C)/C=C(\\C)[C@@H](O)[C@@H](OC)C(=O)[C@H](C)C[C@H](C)/C=C/C=C/C=C/1C", "note": "[Rapamycin] (21.8771 µM)", "fraction of cells in G1 phase": 0.701},
      {"smiles": "CO/N=C(\\C(=O)N[C@@H]1C(=O)N2C(C(=O)O)=C(COC(C)=O)CS[C@H]12)c1csc(N)n1", "note": "[Cefotaxime acid] (43.9106 µM)", "fraction of cells in G1 phase": 0.485},
      {"smiles": "CC/C(=C(/CC)c1ccc(O)cc1)c1ccc(O)cc1", "note": "[Diethylstilbestrol] (74.5271 µM)", "fraction of cells in G1 phase": 0.838},
      {"smiles": "O=C(O)c1ccccc1Nc1cccc(C(F)(F)F)c1", "note": "[Flufenamic acid] (71.1145 µM)", "fraction of cells in G1 phase": 0.582},
      {"smiles": "CC1CCc2c(N3CCC(O)CC3)c(F)cc3c(=O)c(C(=O)O)cn1c23", "note": "(stereo not given) [Nadifloxacin] (55.4956 µM)", "fraction of cells in G1 phase": 0.281},
      {"smiles": "N#Cc1ccc(C(c2ccc(C#N)cc2)n2cncn2)cc1", "note": "[Letrozole] (70.099 µM)", "fraction of cells in G1 phase": 0.519},
      {"smiles": "COc1cc(-c2ccc(=O)[nH]n2)ccc1OC(F)F", "note": "[Zardaverine] (74.5651 µM)", "fraction of cells in G1 phase": 0.566},
      {"smiles": "CO[C@H]1C[C@H](O[C@H]2[C@H](C)[C@@H](O[C@@H]3O[C@H](C)C[C@H](N(C)C)[C@H]3OC(C)=O)[C@@H](C)C[C@@]3(CO3)C(=O)[C@H](C)[C@@H](OC(C)=O)[C@@H](C)[C@@H](C)OC(=O)[C@@H]2C)O[C@@H](C)[C@@H]1OC(C)=O", "note": "[Troleandomycin] (24.5704 µM)", "fraction of cells in G1 phase": 0.489},
      {"smiles": "CN(C)c1ccc(O)c2c1C[C@H]1C[C@H]3[C@H](N(C)C)C(=O)C(C(N)=O)=C(O)[C@@]3(O)C(=O)C1=C2O", "note": "[Minocycline HCl] (43.717 µM)", "fraction of cells in G1 phase": 0.51},
      {"smiles": "Cc1ccc(S(=O)(=O)NC(=O)NN2CC3CCCC3C2)cc1", "note": "(stereo not given) [Gliclazide] (61.8397 µM)", "fraction of cells in G1 phase": 0.51},
      {"smiles": "CC(C)(C)c1ccc(C(O)CCCN2CCC(C(O)(c3ccccc3)c3ccccc3)CC2)cc1", "note": "(stereo not given) [Terfenadine] (42.4008 µM)", "fraction of cells in G1 phase": 0.776},
      {"smiles": "O=C1C(=O)c2ccccc2C(O)=C1C1CCC(c2ccc(Cl)cc2)CC1", "note": "(stereo not given) [Atovaquone] (54.5185 µM)", "fraction of cells in G1 phase": 0.493},
      {"smiles": "C[C@]12CC[C@@H]3c4ccc(O)cc4CC[C@H]3[C@@H]1CCC2=O", "note": "[Estrone] (73.9714 µM)", "fraction of cells in G1 phase": 0.508},
      {"smiles": "Cc1ccc(-c2cc(C(F)(F)F)nn2-c2ccc(S(N)(=O)=O)cc2)cc1", "note": "[Celecoxib] (52.4412 µM)", "fraction of cells in G1 phase": 0.863},
      {"smiles": "CCN(CC)CCNC(=O)c1ccc(N)cc1", "note": "[Procainamide] (73.5835 µM)", "fraction of cells in G1 phase": 0.494},
      {"smiles": "COc1ccccc1OCC(O)CO", "note": "(stereo not given) [Guaifenesin] (100.898 µM)", "fraction of cells in G1 phase": 0.463},
      {"smiles": "CS(=O)(=O)c1ccc([C@H](O)[C@@H](COC(=O)CN)NC(=O)C(Cl)Cl)cc1", "note": "[Thiamphenicol glycinate] (48.3934 µM)", "fraction of cells in G1 phase": 0.478},
      {"smiles": "COc1ccc2cc(CCC(C)=O)ccc2c1", "note": "[Nabumetone] (87.6065 µM)", "fraction of cells in G1 phase": 0.535},
      {"smiles": "CCC(=O)O[C@]1(C(=O)CCl)[C@@H](C)C[C@H]2[C@@H]3CCC4=CC(=O)C=C[C@]4(C)[C@@]3(F)[C@@H](O)C[C@@]21C", "note": "[Clobetasol propionate] (42.8282 µM)", "fraction of cells in G1 phase": 0.526},
      {"smiles": "COc1cc2c(cc1OC)C(=O)C(CC1CCN(Cc3ccccc3)CC1)C2", "note": "(stereo not given) [Donepezil HCl] (48.0769 µM)", "fraction of cells in G1 phase": 0.515},
      {"smiles": "C=C[C@H]1CN2CC[C@H]1C[C@H]2[C@H](O)c1ccnc2ccc(OC)cc12", "note": "[Quinine] (55.417 µM)", "fraction of cells in G1 phase": 0.5},
      {"smiles": "OCc1cc(C(O)CNCCCCCCOCCCCc2ccccc2)ccc1O", "note": "(stereo not given) [Salmeterol] (48.1257 µM)", "fraction of cells in G1 phase": 0.472},
      {"smiles": "CN1CCc2cccc3c2[C@H]1Cc1ccc(O)c(O)c1-3", "note": "[Apomorphine r (-)] (74.8137 µM)", "fraction of cells in G1 phase": 0.483},
      {"smiles": "CCC[C@@H]1C[C@@H](C(=O)N[C@@H]([C@H]2O[C@H](SC)[C@H](O)[C@@H](O)[C@H]2O)[C@H](C)Cl)N(C)C1", "note": "[Clindamycin HCl] (47.0598 µM)", "fraction of cells in G1 phase": 0.505},
      {"smiles": "CC(C)(C)[C@]1(O)CCN2C[C@H]3c4ccccc4CCc4cccc(c43)[C@@H]2C1", "note": "[Butaclamol (+)] (55.3201 µM)", "fraction of cells in G1 phase": 0.535},
      {"smiles": "COc1cc2nc(N3CCN(C(=O)c4ccco4)CC3)nc(N)c2cc1OC", "note": "[Prazosin HCl] (47.6417 µM)", "fraction of cells in G1 phase": 0.487}
    ]}
  ]
}
